Screening results deposited in PubChem BioAssay by National Center for Advancing Translational Sciences (NCATS).
Rows were chosen to be rich in hits. Some 0.18% of all compounds tested hit in one or more screens of this group.
Anesthetic bind – qHTS Assay for Identification of Novel General Anesthetics; AID 485281, 2010; Ferritin light chain (Equus caballus), P02791; apoferritin/1-aminoanthracene competitive binding, fluorescence; actives 0.074% (n = 350,000); Potency, µM (doses to about 77.5 µM), most hits filed as inhibitors; also: nearly all actives have a fitted effect of over 20% in size
Target sequence (P02791 2-175 limits assumed): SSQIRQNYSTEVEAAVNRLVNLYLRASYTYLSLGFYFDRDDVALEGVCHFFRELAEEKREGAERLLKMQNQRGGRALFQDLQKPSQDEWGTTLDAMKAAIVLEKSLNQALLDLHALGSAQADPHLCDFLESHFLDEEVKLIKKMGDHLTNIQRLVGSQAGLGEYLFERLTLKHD
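Horse-spleen apoferritin (10 uM) was mixed with 50% saturated 1-aminoanthracene in PBS, exposed to compounds for 10 min at room temperature, and read for fluorescence (ex 380 nm, em 535 nm). Competitive displacement was fitted with a four-parameter Hill equation.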
TSG101-PTAP inh – qHTS Assay for Iinhibitors of HIV-1 Budding by Blocking the Interaction of PTAP/TSG101; Fluorescence polarization, FITC-PTAP peptide / Tsg101 binding; Potency, µM (titrated, usually from 115 µM), actives largely listed as inhibitors; 340,000 tested, under 10 active; active = well fitted inhibition curve with a large enough effect in the main read-out, with a control signal flat, not every such curve was filed as active; inconclusive = small, poorly fitted or top-dose-only effect, or effect the other way, or a change in a side signal; inactive = no such curve, though single readings can be large or run the other way
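Fluorescence polarization binding of Tsg101 binding domain (10 uM final) to FITC-labeled PTAP peptide (50 nM final) in HEPES pH 7.5 buffer with NaCl, Tween 20, EDTA, TCEP. Compounds added before peptide; binding 20 min at RT.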
ERG-DNA inh – qHTS for Small Molecule Inhibitors of the ERG Ets/DNA interaction; Transcriptional regulator ERG (Homo sapiens), P11308; fluorescence polarization, His-ERG Ets domain / labelled DNA; Potency, µM (top dose mostly 76.9 µM), actives largely listed as inhibitors; actives 0.028% (n = 370,000); active = well fitted inhibition curve with a large enough effect in the polarisation, with a control signal flat; inconclusive = small, poorly fitted or top-dose-only effect, or effect the other way, or a change in a side signal; inactive = no such curve, though single readings can be large or run the other way; the % refers to the polarisation;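 also: polarization taken with two DNA probes labelled with fluorescein and Texas red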
Target sequence (P11308 whole entry, looked up, the tested form may be a part): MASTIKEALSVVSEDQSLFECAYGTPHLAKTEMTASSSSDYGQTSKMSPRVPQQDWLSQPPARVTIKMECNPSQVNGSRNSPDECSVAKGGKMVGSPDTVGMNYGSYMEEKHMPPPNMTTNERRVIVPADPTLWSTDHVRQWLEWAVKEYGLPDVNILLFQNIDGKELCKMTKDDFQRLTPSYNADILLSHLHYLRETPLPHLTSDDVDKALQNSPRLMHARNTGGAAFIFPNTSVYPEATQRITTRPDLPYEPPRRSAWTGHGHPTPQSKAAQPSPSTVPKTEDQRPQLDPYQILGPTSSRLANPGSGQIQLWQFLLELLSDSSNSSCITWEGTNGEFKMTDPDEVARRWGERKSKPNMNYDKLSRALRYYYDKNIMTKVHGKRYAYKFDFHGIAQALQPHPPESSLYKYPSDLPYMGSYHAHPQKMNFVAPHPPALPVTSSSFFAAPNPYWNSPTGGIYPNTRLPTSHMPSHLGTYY
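His-tagged ERG Ets domain (1 uM in the protein solution; 300mM KCl, 50mM Tris-HCl, 1mM EDTA, 1mM DTT, pH 7.5) received compound, then a probe mix of 5 nM fluorescein-DNA and 100nM Texas-615-DNA. Fluorescence polarization was read for both dyes.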
mIDH1 inhibitor – qHTS for Inhibitors of mutant isocitrate dehydrogenase 1 (IDH1): qHTS | IDH1-R132H enzyme, NADPH consumption, diaphorase/resazurin fluorescence | Potency, µM (doses to about 76.6 µM), actives largely listed as inhibitors | actives 0.093% (n = 390,000) | AID 602179, 2012; also: nearly all actives have a fitted effect of over 65% in size
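IDH1-R132H (0.5 ug/mL) preincubated 30 min with compound, then NADPH (0.016 mM) and alpha-KG (2 mM) added; 80 min at RT, pH 7.5. Remaining NADPH coupled via diaphorase/resazurin to fluorescence (540/590 nm); concentration-response curves normalized to no-enzyme control.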
Resorufin autofl – qHTS for Inhibitors of mutant isocitrate dehydrogenase 1 (IDH1): Cherrypicks Autofluorescence Interference | Resorufin detection reagent fluorescence interference, cell-free | AID 623980, 2012 | shares compounds with mIDH1 inhibitor | inhibition of signal, % at 51.2 µM | 750 tested, under 10 active
IDH1 WT – qHTS for Inhibitors of mutant isocitrate dehydrogenase 1 (IDH1): Cherrypicks in WT IDH1 | shares compounds with mIDH1 inhibitor | WT IDH1 enzyme, NADPH diaphorase/resazurin fluorescence | Potency, µM (doses to about 115 µM), hits mostly inhibitors | actives 9% (n = 750) | AID 623995, 2012; also: nearly all actives have a fitted effect of over 55% in size
IDH1 R132H conf – qHTS for Inhibitors of mutant isocitrate dehydrogenase 1 (IDH1): Confirmation of Cherrypicks. shares compounds with mIDH1 inhibitor. IDH1 R132H enzyme, NADPH diaphorase/resazurin fluorescence. Potency, µM (doses to about 76.6 µM), most hits filed as inhibitors. actives 83% (n = 750); also: nearly all actives have a fitted effect of over 50% in size
Large screens that a line does not name were inactive (follow-up assays come after a bar, where shown). Unless noted, calls follow the shape of the dose curve; as a rule, active = well fitted curve in the direction sought with a large enough effect; inconclusive = small, poorly fitted or top-dose-only effect, or another doubt; inactive = no such curve, though single readings can be large; an effect the other way counts as inactive or inconclusive.

CC(=O)Nc1ccc(Nc2nc3c(S(=O)(=O)c4cc(C)ccc4C)nnn3c3ccsc23)cc1	none (no result: TSG101-PTAP inh)
CN1CC=C2C(C#N)=C(N)C(C#N)(C#N)C(c3ccsc3)C2C1 (centres undefined)	mIDH1 inhibitor inconclusive | Resorufin autofl inactive | IDH1 WT inactive | IDH1 R132H conf inconclusive
Cc1ccccc1C(=O)Nc1ccccc1C(=O)NCc1ccccc1	none
Cc1ccc(C2=NN=C(NC(=O)CSc3nncn3C)SC2)cc1	mIDH1 inhibitor 31.6µM | Resorufin autofl inactive | IDH1 WT inactive | IDH1 R132H conf 44.7µM
CC(C)C(OC(=O)c1oc2ccccc2c1CSC1CCCCC1)C(=O)NC(N)=O (centres undefined)	none (no result: TSG101-PTAP inh, ERG-DNA inh, mIDH1 inhibitor)
N#CC1=C(N)C(C#N)(C#N)C(c2ccncc2)C2CN(C(=O)OCc3ccccc3)CC=C12 (centres undefined)	mIDH1 inhibitor 46µM | Resorufin autofl inactive | IDH1 WT inactive | IDH1 R132H conf 45µM
Cc1ccc(-c2cc3c(n2-c2ccc(C(=O)O)cc2)CCCC3=O)cc1	mIDH1 inhibitor inconclusive | Resorufin autofl inactive | IDH1 WT inactive | IDH1 R132H conf 35.5µM
CCOc1ccccc1Nc1ncnc2c1cnn2-c1ccc(C)cc1	none (no result: TSG101-PTAP inh)
O=C1CCCc2c1cc(-c1ccccc1)n2-c1ccc(O)cc1	none
COc1cccc(C2c3c(-c4cc(Cl)c(C)cc4O)n[nH]c3C(=O)N2Cc2cccnc2)c1 (centres undefined)	Anesthetic bind inconclusive, mIDH1 inhibitor inconclusive | Resorufin autofl inactive | IDH1 WT inactive | IDH1 R132H conf 16µM
Cc1ccc(C)c(S(=O)(=O)c2nnn3c2nc(Nc2ccc(F)c(Cl)c2)c2sccc23)c1	mIDH1 inhibitor inconclusive (no result: TSG101-PTAP inh) | Resorufin autofl inactive | IDH1 WT inactive | IDH1 R132H conf inconclusive
O=C(COc1ccc2ccc(=O)oc2c1)NC1CCCC1	none
O=C(CCl)c1ccc2c(c1)CCN2C(=O)C1CCCCC1	mIDH1 inhibitor inconclusive | Resorufin autofl inactive | IDH1 WT inactive | IDH1 R132H conf 40µM
COc1nnc(-c2ccc(C)c(S(=O)(=O)NC(C)C)c2)c2ccccc12	none
COc1ccc(NC(=O)c2c[nH]n3c(=O)cc(C4CCN(C(=O)OC(C)(C)C)CC4)nc23)cc1Cl	mIDH1 inhibitor 41µM | Resorufin autofl inactive | IDH1 WT 32µM | IDH1 R132H conf 20µM
CCNC(=O)NC(=O)C(C)OC(=O)c1oc2ccccc2c1CSC1CCCCC1 (centres undefined)	mIDH1 inhibitor inconclusive | Resorufin autofl inactive | IDH1 WT inactive | IDH1 R132H conf 32µM
COc1cc(C2c3c(-c4ccccc4O)n[nH]c3C(=O)N2CCO)ccc1OCc1ccccc1 (centres undefined)	mIDH1 inhibitor inconclusive (no result: TSG101-PTAP inh) | Resorufin autofl inactive | IDH1 WT inactive | IDH1 R132H conf 28.2µM
N=c1c2c(-c3ccccc3)c(-c3ccccc3)n(Cc3ccco3)c2ncn1CCO	none
Cc1cc(NS(=O)(=O)c2ccc(NS(=O)(=O)c3ccc(CC(C)C)cc3)cc2)nc(C)n1	mIDH1 inhibitor 18µM | Resorufin autofl inactive | IDH1 WT inactive | IDH1 R132H conf 16µM
Cc1ccc2c(c1)c1ncnc(N3CCOCC3)c1n2C	none
Cc1ccc(/C=C2\Oc3cc(OC(=O)N4CCOCC4)ccc3C2=O)cc1	none
CCC(C)N(NC(C)=O)c1nc(Cl)nc(NC(C)C)n1 (centres undefined)	none
CC(C)OCCCN1C(=O)c2[nH]nc(-c3ccccc3O)c2C1c1ccc(OCc2ccccc2)cc1 (centres undefined)	none (no result: TSG101-PTAP inh)
COc1ccc(NC(=O)CC2C(=O)N(c3cccc(OC)c3)C(=O)N2CCC(C)C)cc1 (centres undefined)	none
CCOC(=O)COc1ccc2c(=O)c(-c3ccc(OC)c(OC)c3)c(C(=O)OCC)oc2c1	none
CCOC(=O)c1cc(-c2ccncc2)nc2c1c(C)nn2-c1ccccn1	mIDH1 inhibitor inconclusive | Resorufin autofl inactive | IDH1 WT inconclusive | IDH1 R132H conf 22.4µM
C[C@@H]1Cn2cnc(C(=O)N[C@@H](C)C(=O)OC(C)(C)C)c2C(=O)N1	none (no result: Anesthetic bind, TSG101-PTAP inh, ERG-DNA inh)
Cc1ccc(S(=O)(=O)c2nnn3c2nc(NC(C)c2ccccc2)c2sccc23)cc1 (centres undefined)	mIDH1 inhibitor inconclusive (no result: TSG101-PTAP inh) | Resorufin autofl inactive | IDH1 WT inactive | IDH1 R132H conf 14.1µM
CN(C)C(=N)N=C(N)N	none
Cc1ccc(S(=O)(=O)Nc2ccc(S(=O)(=O)Nc3cc(C)nc(C)n3)cc2)cc1	none
CC(C)(C)OC(=O)N1CCC(c2cc(=O)n3[nH]cc(C(=O)NC4CCCC4)c3n2)CC1	none
Cc1ccc(S(=O)(=O)c2nnn3c2nc(NCc2ccccc2)c2sccc23)cc1	none (no result: TSG101-PTAP inh)
O=C(NC1CCCCC1)C(c1ccccc1)N(Cc1ccco1)C(=O)c1csnn1 (centres undefined)	none
Cc1cc(NC(=O)CCC(=O)N(c2cccnc2)C(C(=O)NC2CCCC2)c2ccccc2)no1 (centres undefined)	mIDH1 inhibitor inconclusive | Resorufin autofl inactive | IDH1 WT inactive | IDH1 R132H conf inconclusive
CCOC(=O)c1c(NC(=O)CSc2nnc3c(Cl)cc(Cl)cn23)sc2c1CCC2	none
CSc1nc(N(C)NC(=O)c2ccc(Cl)cc2)c2ccccc2n1	mIDH1 inhibitor 46.5µM | Resorufin autofl inactive | IDH1 WT inactive | IDH1 R132H conf 22.4µM
CCC(C)(C)NC(=O)C(c1ccccc1)N(Cc1cccs1)C(=O)Cn1nnc2ccccc21 (centres undefined)	mIDH1 inhibitor inconclusive (no result: Anesthetic bind) | Resorufin autofl inactive | IDH1 WT inactive | IDH1 R132H conf 15.8µM
COc1ccc(Br)cc1C1Nc2cccc3cccc(c23)N1	none
c1ccc(-c2cc(-c3nnc4n3N=C(c3ccc5ccccc5c3)CS4)[nH]n2)cc1	mIDH1 inhibitor 12µM (no result: TSG101-PTAP inh) | Resorufin autofl inactive | IDH1 WT inactive | IDH1 R132H conf 7.1µM
Cc1cccc(N(C(=O)CCC(=O)Nc2cc(C)on2)C(C(=O)NC2CCCC2)c2ccccc2)c1 (centres undefined)	mIDH1 inhibitor 44.7µM | Resorufin autofl inactive | IDH1 WT inactive | IDH1 R132H conf 20µM
O=C(/C=C/c1ccc(S(=O)(=O)NCc2ccco2)cc1)NCc1cccc(Cl)c1	none
O=c1cc(N2CCCCC2)c(-c2ccccc2)nn1Cc1ccc(Cl)cc1	none
